mIDH1 inhibitor – qHTS for Inhibitors of mutant isocitrate dehydrogenase 1 (IDH1): qHTS; Isocitrate dehydrogenase [NADP] cytoplasmic (Homo sapiens), O75874; Potency, µM (titrated, usually from 76.6 µM), without a hit: top-dose activity change, negative = inhibition, most hits filed as inhibitors; AID 602179, 2012; actives 0.093% (n = 390,000); IDH1-R132H enzyme, NADPH consumption, diaphorase/resazurin fluorescence; note: potency is the fitted concentration of half-maximal effect; % is set by controls: 0 for no effect and ±100 for the full control effect; nearly all actives have a fitted effect of over 65% in size
Target sequence (O75874 whole entry R132H, stated change not applied): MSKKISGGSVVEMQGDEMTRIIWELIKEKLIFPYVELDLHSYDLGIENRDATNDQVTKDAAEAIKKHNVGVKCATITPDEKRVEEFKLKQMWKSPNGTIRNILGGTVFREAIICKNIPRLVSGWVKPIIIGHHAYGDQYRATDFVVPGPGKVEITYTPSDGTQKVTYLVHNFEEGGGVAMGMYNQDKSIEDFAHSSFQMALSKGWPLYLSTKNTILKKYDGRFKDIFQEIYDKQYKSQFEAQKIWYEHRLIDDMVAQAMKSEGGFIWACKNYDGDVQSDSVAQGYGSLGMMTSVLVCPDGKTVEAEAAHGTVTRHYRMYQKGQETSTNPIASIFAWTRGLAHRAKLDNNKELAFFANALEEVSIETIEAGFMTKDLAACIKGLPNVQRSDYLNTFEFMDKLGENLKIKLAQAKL
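IDH1-R132H (0.5 ug/mL) preincubated 30 min with compound, then NADPH (0.016 mM) and alpha-KG (2 mM) added; 80 min at RT, pH 7.5. Remaining NADPH coupled via diaphorase/resazurin to fluorescence (540/590 nm); concentration-response curves normalized to no-enzyme control.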
TDP43 rescue – qHTS of TDP-43 Inhibitors; Potency, µM (top dose mostly 46.1 µM), for inactives: top-dose growth rescue (activation), actives largely listed as activators; actives 1.8% (n = 410,000); TDP-43 expressing yeast growth rescue, BacTiter-Glo, 24 h; AID 652104, 2013; note: potency is the fitted concentration of half-maximal effect; % of control where 0% means no effect; nearly all actives have a fitted effect of over 50% in size
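Yeast expressing TDP-43 (pregrown in raffinose, seeded at OD600=0.02 in galactose medium) exposed to compounds 24 hr at 30 deg C. Growth read by BacTiter-Glo luminescence; rescue of toxicity appears as increased signal.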
FUS yeast rescue – qHTS for Suppressors of FUS Proteinopathy: Primary screen using FUS-linked yeast assay; S. cerevisiae FUS-expressing, growth rescue, OD600, 24 h; Potency, µM (top dose mostly 76.6 µM), actives largely listed as activators; actives 0.24% (n = 390,000);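 note: potency is the fitted concentration of half-maximal effect; plate controls were DMSO vehicle for no effect and reference control for full effect; nearly all actives have a fitted effect of over 55% in size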
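FUS-expressing yeast, raffinose-pregrown, induced in 2% galactose minimal medium at OD 0.005; compounds in a dilution series, 24hr at 30C. Growth restoration read as absorbance at 600 nm. CP55940 positive control, DMSO negative.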
aSyn rescue – qHTS of alpha-syn Inhibitors. Yeast expressing alpha-synuclein, growth rescue, BacTiter-Glo, 24 h. Potency, µM (doses to about 46.1 µM), inactives show top-dose growth rescue (activation), usual class: activators. actives 0.14% (n = 370,000). AID 652106, 2013; note: potency is the fitted concentration of half-maximal effect; % of control where 0% means no effect; nearly all actives have a fitted effect of over 65% in size
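Screening used galactose-induced yeast with toxic alpha-synuclein levels, exposed to compound for 24 hr at 30 deg C. Cell growth, read with BacTiter-Glo luminescence, gave the measured signal.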
Abeta rescue – qHTS for compounds that reverse cellular toxicity of Amyloid beta (A-beta) peptide in yeast: Primary Screen; yeast expressing A-beta42, growth rescue, OD600, 48 h; response scale: 0% DMSO, 100% iron-clioquinol control; Potency, µM (titrated, usually from 46.1 µM), usual class: activators; actives 0.063% (n = 410,000); note: potency is the fitted concentration of half-maximal effect; nearly all actives have a fitted effect of over 55% in size
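Yeast growth medium received pinned compounds, then yeast cells expressing toxic A-beta were added; plates incubated at 30 C for 48 hr. Growth read as absorbance at 600 nm, normalized to DMSO and equimolar FeCl3 plus clioquinol controls.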
LDHA inh – qHTS assay for inhibitors of human lactate dehydrogenase; actives 0.15% (n = 480,000); L-lactate dehydrogenase A chain (Homo sapiens), P00338; AID 1347041, 2019; activity change, % (values are at about 110 or 230 µM); purified LDHA, NADH/diaphorase-resazurin fluorescence; active compounds read low; in the data active = activity change below about -30%; inconclusive = mostly about -25% to -30%;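 note: plate controls were DMSO wells for no effect and wells without enzyme for full effect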
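LDH5 2 nM; NADH 0.06 mM, pyruvate 0.2 mM; 200 mM Tris pH 7.4, EDTA, Tween-20; 5 min RT. Detection: diaphorase 0.133 mg/mL + resazurin 37 µM, fluorescence ex540/em590 at 0 and 20 min; normalized to enzyme-free and DMSO wells.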
Numbers without * were called inactive; i = inactive; u = inconclusive; x = not tested or not shown; ! = not confirmed by another sample; [ ] = another dose, or the depositor's remark. The list is not random: actives were taken first. Their share in the collection is about 2%. Unless noted, calls come from the whole dose curve; as a rule, active = well fitted curve in the direction sought with a large enough effect; inconclusive = small, poorly fitted or top-dose-only effect, or another doubt; inactive = no such curve, though single readings can be large; an effect the other way counts as inactive or inconclusive.

SMILES | mIDH1 inhibitor | TDP43 rescue | FUS yeast rescue | aSyn rescue | Abeta rescue | LDHA inh
C#CCSc1nc2ccccc2c(=O)n1CC=C | x | x | x | 5% | x | -12
O=c1oc2cc(OCCN3CCN(CCO)CC3)ccc2cc1-c1ccccc1 | x | x | x | x | x | 8
C=C(C)C(=O)N1CC2(CC(c3cccc(NC(=O)CC(c4ccccc4)c4ccccc4)c3)=NO2)C[C@H]1C(N)=O (stereo not given in full) | -23% | -12% | 32µM* | 11% | i | 3
COc1ccc([C@H]2CC(=O)C=C(c3cccc(OC)c3)C2)cc1 | -4% | 11µM* | i | 0% | i | -2
O=C1CC(c2ccc(C(F)(F)F)cc2)c2cnn(Cc3ccc4c(c3)OCO4)c2N1 (stereo not given) | x | x | x | x | x | 1
COc1ccc(C#Cc2ccc3c(=O)c4ccccc4n(C)c3c2)cc1 | -3% | u | i | -6% | i | 2
O=C(CCc1c[nH]c2ccccc12)NCc1ccncc1 | 3% | -8% | i | 1% | i | -32*!
CCc1nn2c(=O)cc(COc3cccc(C)c3)nc2s1 | x | x | x | x | x | -8
COc1cccc(-c2cnc3c(NC=O)cc(-c4ccccc4Oc4ccccc4)cn23)c1 | x | 35µM* | u | u | i | 1
Cn1nc(C(=O)NCc2ccccc2)c2c1-c1ccccc1SC2 | -16% | 20µM* | i | x | i | 3
COc1cc2c(cc1OC)C(c1ccc(Cl)c(Cl)c1)C1=C(CCCC1=O)N2 (stereo not given) | x | x | x | x | x | 10
Cc1ccccc1-n1c(-c2csc(C)c2C)n[nH]c1=S | 0% | u | i | 15% | 4.5µM* | 1
C#CCOCCOCCOCCNc1nc(N2CCN(C(=O)CCCCCCCCCCNC(=O)[C@H](CO)n3cc(CCCSC)nn3)CC2)nc(N2CCN(C(=O)CCCCCCCCCCNC(=O)[C@H](CCCCN)n3cc(CCO)nn3)CC2)n1 | 3% | u | 13µM* | -23% | i | 2
O=C(O)c1cccc(-c2ccc3c(c2)OCO3)c1 | -4% | 13µM* | i | 17% | i | -6
COc1ccc(-c2nc3c4ccccc4ccn3c2Cc2cccc(Cl)c2)cc1OC | x | 14µM* | i | 17% | i | 0
Cc1ccc(OCC(=O)Nc2cc(-c3cccc(C)c3)nn2-c2ccccc2)cc1 | -1% | 16% | i | x | i | -3
S=C(c1ccc(-c2ccc(Cl)cc2)o1)N1CCCCC1 | 3% | -20% | i | -18% | i | -4
O=C(CC1C(=O)OCCN1Cc1ccccc1)Nc1cc(Cl)cc(Cl)c1 (stereo not given) | x | x | x | x | x | 2
Cc1cc(Cl)ccc1NNC(=O)CCc1ccccc1 | 2% | 13µM* | i | 10% | i | 5
CSc1ccc(/C=C/C(=O)c2ccc(O)cc2)cc1 | 0% | 14µM* | i | -11% | u | -11
CCc1ccccc1Oc1nc(NC(C)C)nc2ccsc12 | x | 20µM* | i | -16% | i | -1
COc1ccc(-c2nc(Cn3c(SCc4ccc(F)cc4)nc4cccnc43)c(C)o2)cc1 | -13% | 25% | i | x | i | -2
COc1ccc2cc(C(=O)N3CCN(S(=O)(=O)c4ccc(C)cc4)CC3)c(C)nc2c1 | x | x | x | x | x | 4
Cc1c(C(=O)N2CCN(c3ccccc3)CC2)oc2c(F)cccc12 | 1% | 14µM* | i | 6% | i | 4
C/C(=N\Nc1cc(-c2ccccc2)nc(-c2ccccc2)n1)c1ccc(O)c(C)c1 | 11% | 16µM* | i | 4% | i | -1
SMILES | mIDH1 inhibitor | TDP43 rescue | FUS yeast rescue | aSyn rescue | Abeta rescue | LDHA inh
CN(C)CCNC(=O)c1ccc(-c2nn(C)c(=O)c3ccccc23)cc1 | -12% | 1% | i | x | i | -4
Cc1cc(Nc2cccc(C(F)(F)F)c2)nc(NCc2ccccc2)n1 | x | x | x | x | x | 1
Cc1cccc(N2CCN(C(=O)CCNS(=O)(=O)c3ccc4c(c3)CCN4C(=O)C3CC3)CC2)c1C | -10% | 15% | 28µM* | 11% | i | -9
CCOc1ccc2oc(=O)cc(CN3CCOCC3)c2c1 | 5% | 7% | i | -1% | i | -8
O=C(O)C(Br)Cc1ccc(Cl)cc1 (stereo not given) | x | x | x | x | x | 25
O=C(c1cc2ccccc2cc1O)N1CCN(c2cccc(Cl)c2)CC1 | 3% | 11µM* | i | 13% | u | -1
Cc1ccc(OCc2occc2C(=O)O)cc1 | -7% | 14µM* | i | 5% | i | -11
O=C(Cc1ccccc1F)c1ccc(O)cc1O | -7% | 21%[9.22 µM] | i | -6% | u | -2
CCn1c(=N)c(S(=O)(=O)c2ccccc2)cc2c(=O)n3ccccc3nc21 | 0% | -16% | i | -11% | i | -13
CCOC(=O)c1c(C)[nH]c(C(=O)C(C)Nc2cc(OC)ccc2OC)c1C (stereo not given) | x | x | x | x | x | 0
COc1ccc(C(=O)N/N=C/C(Br)=C/c2ccccc2)cc1 | 3% | 2% | i | -12% | i | -5
CC(=O)Nc1ccc(-c2csc(Nc3ccc(O)cc3)n2)cc1 | x | x | x | x | x | -1
O=C(Nc1ccc(F)c(F)c1F)C12CC3CC(CC(Cl)(C3)C1)C2 | x | x | x | x | x | -4
Cc1ccc(C(=O)Nc2cc3c(cc2SCc2ccco2)n(C)c(=O)n3C)cc1 | x | x | x | x | x | 25
Cn1cnnc1SCC(=O)Nc1sc2c(c1C(N)=O)CCC2 | 5% | 0% | 7.1µM* | 2% | i | 3

Compound activity from PubChem.
